HepG2 viability: HepG2 cytotoxicity, counter-screen for TGF-b inhibitors; HepG2 CAGA-GFP viability, ATP luminescence, 18 h; Potency, µM (titrated, usually from 46.1 µM), for the others: at the highest dose activity change, negative = cytotoxicity, most hits filed as cytotoxic; 410,000 tested, 0.76% active; further: potency means the concentration at half of the fitted maximal effect
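CellTiter-Glo luminescence gave cytotoxicity after 18 hours at 37 degrees C. The cells were HepG2 CAGA-GFP in 1% FBS DMEM, stimulated with 500 pg/mL TGF-beta after compound addition. %Activity was normalised to no-cell wells (complete cell-killing) and DMSO (no toxicity), and curves were fitted and classified.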
ATXN2 expr inh: inhibitors of ATXN2 expression. HEK-293 ATXN2-luciferase reporter, luminescence, 24 h. Potency, µM (highest dose often 57 µM), inactives show at the top dose activity change, negative = inhibition, hits mostly inhibitors. 360,000 tested, 0.72% active; further: potency means the concentration at half of the fitted maximal effect; on the % scale 0 is the no-effect control and ±100 the full control effect; nearly all actives have a fitted effect of over 55% in size
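qHTS (up to 57 uM final) was run with 24 h compound exposure of reporter cells at 37 °C. Each well was multiplexed: SteadyGlo luminescence measured ATXN2-luciferase expression after a fluorogenic Gly-Phe-AFC viability readout (25 uM final).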
TGFb inhibitor: blocks TGF-b signaling | HepG2 CAGA-GFP TGF-b/SMAD3 reporter, GFP fluorescence, 18 h; TGF-beta stimulated, 500 pg/mL final | Potency, µM (top dose mostly 46.1 µM), for the others: at the highest dose activity, negative = inhibition, hits mostly inhibitors | 410,000 tested, 1.2% active | AID 588855; further: potency means the concentration at half of the fitted maximal effect; on the % scale 0 is the no-effect control and ±100 the full control effect; nearly all actives have a fitted effect of over 65% in size
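Using HEPG2 CAGA-GFP reporter cells at 1000 cells/well, we pinned test compounds, stimulated with recombinant TGF-beta (500 pg/mL final) and measured total well GFP after 18 h.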
S2 tox: viability counter-screen for ATXN expression inhibitors | S2 cells (HEK-293 line with an ATXN2-luciferase reporter) viability, CellTiter-Fluor protease fluorescence, 24 h | Potency, µM (series often up to 56.7 µM), actives largely listed as cytotoxic | 400,000 tested, 0.49% active; further: potency means the concentration at half of the fitted maximal effect; nearly all actives have a fitted effect of over 40% in size
DRD3 antagonist: antagonists of human D3 dopamine receptor. P35462. max response, negative = inhibition, %. 360,000 tested, 2.5% active. D3R cells, DiscoveRx beta-arrestin luminescence, antagonist mode; hits give low values; in the data active means max response below about -50%; inconclusive means no clear call, values can overlap the other calls; further: on the % scale 0 is the no-effect control and ±100 the full control effect
Target sequence (P35462 whole entry, looked up): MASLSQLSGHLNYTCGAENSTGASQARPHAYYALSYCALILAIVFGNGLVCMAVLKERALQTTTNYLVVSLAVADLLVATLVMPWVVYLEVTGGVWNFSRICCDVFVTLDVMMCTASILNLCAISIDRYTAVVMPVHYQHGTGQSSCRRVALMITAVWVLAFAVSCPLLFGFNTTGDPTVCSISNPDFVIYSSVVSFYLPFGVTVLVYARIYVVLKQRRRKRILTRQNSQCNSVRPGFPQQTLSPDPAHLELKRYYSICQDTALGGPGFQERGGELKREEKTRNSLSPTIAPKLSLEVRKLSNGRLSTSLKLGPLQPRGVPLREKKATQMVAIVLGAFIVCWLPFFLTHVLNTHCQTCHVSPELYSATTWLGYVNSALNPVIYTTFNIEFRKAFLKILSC
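Cells expressing the human receptor were seeded at 1500 cells/well, incubated overnight at 37 degrees C in 5% CO2, then exposed to library compounds with dopamine controls for 90 minutes at 37 degrees C before luminescent detection.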
D3 ag: agonists of human D3 dopamine receptor; P35462; D3R DiscoveRx beta-arrestin cells, luminescence, 90 min; max activation, %; 410,000 tested, 0.58% active; AID 652048; in the data active means max activation above about 30%; further: 0% is about no effect
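Agonist-mode cell screen: cells plated at 1500/well and incubated overnight at 37 °C, then exposed to library compounds for 90 min at 37 °C. Detection reagent was added for 30–60 min at room temperature, and luminescence was read.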
* hit, by the source's call; i = inactive; ? = inconclusive; / = no result shown; ! = not confirmed by another sample. Hits are enriched below; roughly 4.8% of the tested compounds scored in any of these assays. Unless noted, the call rests on the fitted dose curve; in most records, active means well fitted curve in the direction sought with a large enough effect; inconclusive means small, poorly fitted or top-dose-only effect, or another doubt; inactive means no such curve, though single readings can be large; an effect the other way counts as inactive or inconclusive.

SMILES	HepG2 viability	ATXN2 expr inh	TGFb inhibitor	S2 tox	DRD3 antagonist	D3 ag
O=C(N/N=C/c1c[nH]c2ccccc12)c1cc(-c2ccc3ccccc3c2)n[nH]1	-39%	27%	16µM*	?	17	9
C[C@@H]1C[C@H]2[C@@H]3CCC4=CC(=O)C=C[C@]4(C)[C@@]3(F)[C@@H](O)C[C@]2(C)[C@@]1(O)C(=O)COC(=O)c1ccncc1	/	-2%	/	i	/	/
O=C(C[n+]1ccccc1Cl)c1ccc(F)cc1	-34%	/	-5%	/	/	/
Cc1[nH]oc(=O)c1N=Nc1ccc2[nH]c(=O)[nH]c2c1	-6%	/	0%	?	-66*	7
CC1CCCC(C)N1S(=O)(=O)c1ccc(Cl)cc1 (stereo unspecified)	8%	-3%	13%	i	16	1
Cc1cccc(C)c1NC(=O)C(c1ccc(C(F)(F)F)cc1)n1c(=O)c(-c2ccccc2)nc2ccccc21 (stereo unspecified)	/	/	/	/	1	-7
COc1cccc(NC(=S)N(CCc2ccc(OC)c(OC)c2)Cc2ccccn2)c1	-16%	-8%	-6%	i	-53*	-19
C=CCC[C@H](Cc1ccc(F)cc1)C(=O)OC[C@H](Cc1c[nH]c2ccccc12)NC(=O)[C@H](CC=C)CC(=O)N[C@H](CO)Cc1ccccc1	-7%	-9%	-19%	?	5	9
CCOc1ccc(NS(=O)(=O)c2ccc3[nH]cc(C(=O)NCC4CCCO4)c(=O)c3c2)cc1 (stereo unspecified)	-14%	5%	3%	i	-55*	-2
CCOC(=O)Cc1ccc(Nc2nc(NCc3ccccc3)nc3ccsc23)cc1	-9%	-1%	?	i	96	12
O=C(CS(=O)c1ccc(C(F)(F)F)cc1[N+](=O)[O-])Oc1ccccc1 (stereo unspecified)	3.5µM*	?	?	?	?	-16
COCCNC(=O)C(c1ccc(C)cc1)N(Cc1ccco1)C(=O)CCC(=O)Nc1ccccn1 (stereo unspecified)	-6%	5%	-10%	i	-89*	-10
Cc1cccc(OCC(=O)Nc2ccc(OCc3cc(=O)n4cc(C)ccc4n3)cc2)c1	-1%	/	14%	/	/	-2
CC(C)CC(=O)Nc1nc2nc(-c3ccccc3)cc(=O)n2[nH]1	2%	0%	0%	i	/	1
COc1ccc(CCNC(=O)CCCn2nc(C)c3sc4ccccc4c3c2=O)c(OC)c1	0%	/	14%	/	/	5
NC1(Cc2ccc(Cl)cc2)CCN(c2ncnc3[nH]ccc23)CC1	/	27µM*	/	/	/	/
Cc1c(Cl)cccc1NC(=O)c1ccc2c(c1)CCN2S(=O)(=O)c1ccccc1	-3%	3%	4%	i	/	3
Cn1c(SCCOc2ccccc2)nnc1-c1ccc(NC(=O)CCc2ccccc2)cc1	-18%	/	-15%	/	/	/
CC(Oc1ccccc1F)C(=O)NNC(=O)CC(C)c1ccccc1 (stereo unspecified)	0.89µM*	7%	-16%	i	-6	0
COc1ccc(CN2CCN(Cc3ccc4ccccc4c3)CC2)cc1OC	-34%	-29%	-25%	i	-76*	-49
CCOc1ccc(-c2cc(C(=O)N/N=C/c3cccnc3)c3ccccc3n2)cc1	-19%	40%	1%	?	14	0
C[C@@H](CSc1ccc(Br)cc1)CN1CC[C@H](NC(=O)OCc2ccccc2)CCC1=O	-24%	-39%	11µM*	?	12	18
Cc1ccc(N(CC(=O)NCc2ccccc2Cl)S(=O)(=O)c2c(C)noc2C)cc1	0%	-3%	-9%	i	-24	12
O=[N+]([O-])c1ccc(/C=C2\C=Cc3ccccc32)cc1	-9%	/	3%	/	/	/
COc1ccc(OCCN2CCN(C(=O)c3ccc(OC)c(OC)c3)CC2)cc1	-46%	-31%	-2%	i	9	112*
SMILES	HepG2 viability	ATXN2 expr inh	TGFb inhibitor	S2 tox	DRD3 antagonist	D3 ag
CCOc1ccc(/C=N/NC(=O)C(O)c2ccccc2)c(O)c1 (stereo unspecified)	-8%	32µM*	0%	i	9	-4
Oc1c(CN2CCc3ccccc3C2)cc(Cl)c2cccnc12	-56%	5.6µM*	5.6µM*	4µM*	-139*	-25
O=C1c2ccccc2C(=O)N1CC#CCN1CCN(C(c2ccccc2)c2ccccc2)CC1	0%	-1%	0%	i	-88*	-18
Cc1ncc2c(c1CNC(=O)c1ccc3c(c1)OCO3)CCN(C(=O)C1Cc3ccccc3O1)C2 (stereo unspecified)	/	/	/	i	/	/
CCCN1C(=O)c2[nH]nc(-c3ccccc3O)c2C1c1cccc(OCc2ccccc2)c1 (stereo unspecified)	16µM*	/	11µM*	/	/	7
O=C(C[n+]1ccccc1Br)c1ccc(-c2ccccc2)cc1	-26%	/	?	/	/	/
COc1ccc(NC(=O)CN2C(=O)NC3(CCCC3)C2=O)c(OC)c1	-5%	-7%	-12%	i	0	-6
Cc1nc2ncnn2c(C)c1Cc1ccccc1Cl	-20%	-7%	18%	i	-82*	5
CN1CCCN(C(=O)c2cccc(-c3ccc(C=C4C(=O)Nc5ccc(Cl)cc54)o3)c2)CC1	/	7.7µM*	/	/	/	/
Cc1ccc(C)c(NC(=O)Cn2c(=O)n(CCC(C)C)c(=O)c3cccnc32)c1	-16%	-2%	19%	i	/	-14
COc1cc(-c2cc(OC)c3c(C)oc(C)c3c(=O)c2)ccc1OC(=O)c1cccc(Cl)c1	-34%	/	-33%	/	/	-18
Cc1ccc2nc(N(CCN(C)C)C(=O)/C=C/c3cccs3)sc2c1	-26%	-31%	-1%	?	-25	-11
COc1ccc(C2NC(=O)NC(C)=C2C(=O)Nc2cc(C)cc(C)c2)c(OC)c1 (stereo unspecified)	-13%	4%	-8%	i	/	3
O=C(Nc1ccccc1-c1cn2c(CN3CCNCC3)csc2n1)c1cnc2ccccc2n1	-105%	?	?	/	/	/
COC(=O)N1C(=O)[C@](c2ccc(Cl)cc2)(C(C)C)N1C(=O)OC	16µM*	?	?	32µM*	-27	-26
CCN(CC)c1ccc(-n2cc3c(=O)n(C)c(=O)n(C)c3c2)cc1	-33%	31%	-15%	i	-55*	-4
COc1ccc(CNc2nc(-c3ccc(OC)c(OC)c3)cc(C(F)(F)F)n2)cc1	-24%	1%	?	i	/	8
Cc1ccccc1S(=O)(=O)N1[C@@H](c2ccccc2)C(C(=O)O)=CC[C@H]1c1ccc(Cl)cc1	-12%	-2%	?	i	-56*	-30
Cc1cc2nc(NC(=O)C3(C)CCN3C(=O)C(C)C)[nH]c2cc1C (stereo unspecified)	-12%	27%	1%	i	-18	66*
